# According to PubChem BioAssay AID1835 (Johns Hopkins Ion Channel Center, 2009):
# Hit rate of the full screen: of about 2,400 compounds, about 750 (31%) were called active.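 The calls were made as follows: active = median signal gain over dofetilide-blocked control wells reaching their mean plus 3 SD, so readout 1 at least 0; inactive = the rest.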 The list shows a part of the results.
# Molecular target: Voltage-gated inwardly rectifying potassium channel KCNH2 (Homo sapiens) (UniProt Q12809)
# Test: hERG protection against dofetilide inhibition, confirmation, cell-based, thallium flux, duplicate retest, dofetilide IC70 (AID 1835)
# Conditions: hERG cell line, FluxOR thallium flux, dofetilide-blocked; at 10 µM; hits give high values
# Sequence of Voltage-gated inwardly rectifying potassium channel KCNH2 (Homo sapiens) (Q12809 whole entry, looked up): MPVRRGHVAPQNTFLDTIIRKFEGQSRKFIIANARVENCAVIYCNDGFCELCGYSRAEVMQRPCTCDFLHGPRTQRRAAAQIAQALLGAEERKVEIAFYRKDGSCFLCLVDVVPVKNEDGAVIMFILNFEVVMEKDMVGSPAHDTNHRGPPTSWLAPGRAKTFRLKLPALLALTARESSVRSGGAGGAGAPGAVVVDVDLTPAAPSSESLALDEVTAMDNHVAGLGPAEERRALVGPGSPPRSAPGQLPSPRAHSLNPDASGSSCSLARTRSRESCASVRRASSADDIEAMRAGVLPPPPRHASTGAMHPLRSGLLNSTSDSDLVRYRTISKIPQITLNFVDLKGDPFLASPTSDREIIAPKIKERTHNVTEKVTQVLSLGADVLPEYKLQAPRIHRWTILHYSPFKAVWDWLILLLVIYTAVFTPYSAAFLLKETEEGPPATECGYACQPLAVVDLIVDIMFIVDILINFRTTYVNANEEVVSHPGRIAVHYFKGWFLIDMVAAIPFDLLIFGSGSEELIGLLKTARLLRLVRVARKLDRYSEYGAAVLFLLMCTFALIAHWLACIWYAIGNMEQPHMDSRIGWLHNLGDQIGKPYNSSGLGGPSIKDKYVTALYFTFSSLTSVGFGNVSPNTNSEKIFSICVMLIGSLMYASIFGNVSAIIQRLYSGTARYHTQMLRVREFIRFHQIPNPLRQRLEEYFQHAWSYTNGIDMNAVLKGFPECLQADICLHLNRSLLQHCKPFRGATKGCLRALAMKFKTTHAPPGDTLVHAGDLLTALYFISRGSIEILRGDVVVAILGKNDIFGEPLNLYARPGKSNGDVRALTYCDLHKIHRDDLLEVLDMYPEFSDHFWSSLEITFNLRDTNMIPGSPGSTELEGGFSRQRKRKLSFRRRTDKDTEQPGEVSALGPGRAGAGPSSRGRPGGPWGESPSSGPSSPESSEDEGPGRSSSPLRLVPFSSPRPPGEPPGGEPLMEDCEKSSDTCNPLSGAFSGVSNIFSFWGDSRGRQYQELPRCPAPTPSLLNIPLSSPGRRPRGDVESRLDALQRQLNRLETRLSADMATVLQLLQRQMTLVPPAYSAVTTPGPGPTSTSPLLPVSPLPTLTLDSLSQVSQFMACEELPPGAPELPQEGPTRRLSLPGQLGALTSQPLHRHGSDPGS
row,SMILES,"activity increase over dofetilide control, less the hit threshold"
1,CCCCc1c(O)nc(SCC(=O)O)[nH]c1=O,-16% (inactive)
2,COc1cc(/C=N/Nc2nc(N3CCCC3)nc(N3CCCC3)n2)ccc1OCc1ccccc1F,-34% (inactive)
3,Oc1c(N=NC(=S)Nc2ccccc2F)c2ccccc2n1Cc1ccc(F)cc1,32% (active)
4,COc1cccc(C(=O)NNC(=O)C(=O)Nc2cccc(Cl)c2C)c1,50% (active)
5,Cn1c2ccccc2c(=O)c2c(=O)n(Cc3ccco3)c(-c3ccc(Cl)cc3Cl)nc21,-10% (inactive)
6,O=C(NC(=S)N1CCN(C/C=C/c2ccccc2)CC1)c1ccc(Cl)nc1,-7% (inactive)
7,O=C(/C=C/c1ccccc1Cl)c1ccccc(=O)c1O,13% (active)
8,CCCOc1ccc(C(=O)N(CC(C)C)c2c(N)n(Cc3ccccc3)c(=O)[nH]c2=O)cc1,-7% (inactive)
9,S=c1nc[nH]c2c1sc1nc(N3CCOCC3)c3c(c12)CCCC3,58% (active)
10,CCCCNC(=S)N/N=C/C1=CCC2CC1C2(C)C (stereo unspecified),-22% (inactive)
11,Cc1nn(-c2ccccc2)c(C)c1S(=O)(=O)O,-6% (inactive)
12,Oc1ccc(N=Nc2ccc3c(c2)OCCO3)c2ncccc12,-4% (inactive)
13,Cc1c(N2C(=O)/C(=C\c3ccccc3O)SC2=S)c(=O)n(-c2ccccc2)n1C,14% (active)
14,CN(C)/C=C/C(=O)c1ccc(Cl)cc1Cl,-11% (inactive)
15,O=C(NC(=S)N1CCc2ccccc21)c1ccco1,-11% (inactive)
16,CCc1nc(C)ccc1OCC(=O)N1CCc2c([nH]c3ccccc23)C1c1ccccn1 (stereo unspecified),-24% (inactive)
17,COCCN1C(=O)c2oc3cc(C)c(C)cc3c(=O)c2C1c1ccc(O)cc1 (stereo unspecified),-7% (inactive)
18,O=C(NCC(c1cccs1)N1CCOCC1)c1cc(S(=O)(=O)N2CCOCC2)ccc1F (stereo unspecified),-22% (inactive)
19,CCOC(=O)c1sc(NC(=S)NC(=O)c2cccc(OC)c2)nc1C,7% (active)
20,O=C(NC(=S)NCCC1=CCCCC1)c1ccco1,50% (active)
21,O=C1c2nc3cc(-c4ccco4)[nH]n3c(=O)c2CN1Cc1ccccc1,-10% (inactive)
22,Cc1ccc(CNC(=O)CN(C(=O)C2(C)CC(=O)N=C3C=CC=CN32)c2ccccc2F)cc1 (stereo unspecified),-8% (inactive)
23,Cn1c(NNC(=O)C(c2ccccc2)c2ccccc2)cc(=O)n(C)c1=O,7% (active)
24,Cc1cc(C)c(Cn2c3ccccc3c3cnn(CC(=O)NCc4ccccn4)c(=O)c32)c(C)c1,-4% (inactive)

row,SMILES,"activity increase over dofetilide control, less the hit threshold"
1,O=C(c1cc2c(s1)-c1ccccc1OC2)N1CCCC1,0% (inactive)
2,O=C(/C=C/Nc1ccccc1)C(F)(F)F,-14% (inactive)
3,CCc1ccc2nc(NC(=O)c3cc(C)on3)sc2c1,10% (active)
4,CC(C)(C)NC(=O)C(=O)NNC(=O)c1cccc(Br)c1,35% (active)
5,CC(C)(C)NC(=O)C(=O)NNC(=O)COc1ccccc1,-4% (inactive)
6,Cc1ccc(/C=N/N2C(=O)c3ccccc3NC2c2ccc(C)cc2)cc1 (stereo unspecified),-7% (inactive)
7,CCc1cc2cc(C)cc(C)c2[nH]c1=S,14% (active)
8,O=C(CCSCCc1ccccn1)Nc1cccc([N+](=O)[O-])c1,-4% (inactive)
9,CC(OC(=O)c1cc2c(s1)CCCCC2)C(=O)NC(N)=O (stereo unspecified),-5% (inactive)
10,O=C(Nc1ncc(Cc2ccc(C(F)(F)F)cc2)s1)c1ccc(-c2cccc([N+](=O)[O-])c2)o1,-14% (inactive)
11,Cc1ccc(OC(=O)c2ccc(Br)o2)cc1,37% (active)
12,Cc1ccc(/C=N/Nc2nc(C(C)(C)C)cs2)o1,-17% (inactive)
13,O=C(c1cncc(Br)c1)N1CCc2ccccc2C1,-15% (inactive)
14,CC1CN(C(=S)NC(=O)c2ccc(Cl)cc2)CC(C)O1 (stereo unspecified),5% (active)
15,O=C(Nc1nc(=O)c2ccccc2s1)c1ccc(Cl)cc1,46% (active)
16,CCC(C)N(C(=O)CSc1nnc(NC(C)C)s1)C1CCS(=O)(=O)C1 (stereo unspecified),-11% (inactive)
17,CCOC(=O)c1nnsc1NC(C)=O,-13% (inactive)
18,COc1ccc(NC(=S)NC(=O)c2csnn2)cc1,23% (active)
19,Cc1nnc(N2C(=O)C(=O)/C(=C(\O)c3ccc4c(c3)CC(C)O4)C2c2ccccc2)s1 (stereo unspecified),-7% (inactive)
20,Nc1nonc1-n1nnc(C(=O)N/N=C/c2ccccn2)c1-c1ccccc1,-5% (inactive)
21,Cc1ccc(/C=C2/C(=N)N3N=C(CC(=O)N4CCCC4)SC3=NC2=O)cc1,-2% (inactive)
22,O=C(NCc1cccs1)C1CCC(CNS(=O)(=O)c2cccs2)CC1 (stereo unspecified),-16% (inactive)
23,COc1cc(NC(=O)c2cc(-c3cccnc3)nc3ccc(C)cc23)c(OC)cc1Cl,-17% (inactive)
24,CC(C)Cn1c(=S)[nH]c2cc(Cl)ccc21,5% (active)

row,SMILES,"activity increase over dofetilide control, less the hit threshold"
1,COc1ccc(-c2nc(=S)c3c([nH]2)Oc2ccc(C)cc2C3)cc1O,-22% (inactive)
2,O=C(CCc1ccccc1)Nc1nnc(-c2ccccn2)o1,-12% (inactive)
3,CCc1nnc(NC(=O)c2cccc(S(=O)(=O)N3CCN(c4ccccc4)CC3)c2)s1,-17% (inactive)
4,Cc1cc(S(=O)(=O)Nc2ccc(C(=O)N3CCN(C(=O)c4ccco4)CC3)cc2)ccc1F,-13% (inactive)
5,Nc1cc(=O)[nH]c(SCC(=O)N2CCCCC2)n1,-10% (inactive)
6,Cc1csc2c(N3CCCCC3)ncnc12,-8% (inactive)
7,C/C(=N\Nc1nc(C)c(C)s1)c1ccc([N+](=O)[O-])cc1,22% (active)
8,CCOc1cccc(C(=O)Nc2ccc3[nH]ncc3c2)c1,-18% (inactive)
9,CCOc1nc(-c2ccccc2)ccc1-c1noc(COC)n1,-7% (inactive)
10,O=C(NN1C(=O)C2C(c3ccccc3)C=CC(c3ccccc3)C2C1=O)c1cccc(Br)c1 (stereo unspecified),-54% (inactive)
11,Cc1cccc(/C=N/NC(=O)c2cc(Br)ccc2O)n1,0% (inactive)
12,CC(/C=C1\SC(=S)N(NS(=O)(=O)c2ccc(C)cc2)C1=O)=C\c1ccccc1,7% (active)
13,Cc1ccc(-c2nnn(CC(=O)N(CC3CCCO3)C(C(=O)NC3CCCC3)c3ccc(O)cc3)n2)o1 (stereo unspecified),-7% (inactive)
14,Cc1ccc(CNS(=O)(=O)c2ccc(C(F)(F)F)cc2)n1C,-18% (inactive)
15,COC(=O)c1sccc1NC(=S)N1CCN(C)CC1,-19% (inactive)
16,CCCn1nnnc1SCC(=O)Nc1nnc(CC)s1,-6% (inactive)
17,CC1=NN(c2ccccc2)C(=O)/C1=C/c1ccc(-c2ccc(C)c(C(=O)O)c2)o1,-18% (inactive)
18,Cn1c(=O)cc(-c2ccccc2)c2ccccc21,-28% (inactive)
19,Cn1ncc2c(O/N=C(\N)c3ccc(C(F)(F)F)cc3)ncnc21,-15% (inactive)
20,COc1ccc(N2C(=O)/C(=C/c3cccs3)NC2=S)cc1,-21% (inactive)
21,CCc1ccc(/C=N/NC(=O)c2nnn(-c3nonc3N)c2C(C)C)cc1,-22% (inactive)
22,CCOC(=O)C(=CNc1cc(C)nn1C(C)(C)C)C(=O)OCC,2% (active)
23,CC(=O)c1c(N2CCCC2)[nH]c(-c2ccccc2)nc1=S,-1% (inactive)
24,O=C(CCNS(=O)(=O)c1ccc(Cl)cc1)OCC(=O)N1CCN(C(=O)c2ccco2)CC1,-17% (inactive)

row,SMILES,"activity increase over dofetilide control, less the hit threshold"
1,COC(=O)CSc1nnc(COc2ccc3ccccc3c2)o1,-10% (inactive)
2,CCc1ccc(OCC(=O)Nc2ncn[nH]2)cc1,-29% (inactive)
3,O=C(NNC(=S)Nc1ccccc1)c1cccc(S(=O)(=O)N2CCOCC2)c1,-12% (inactive)
4,O=C(NN1C(=O)C2C(c3ccccc3)C=CC(c3ccccc3)C2C1=O)c1ccncc1 (stereo unspecified),-56% (inactive)
5,O=C(NC(=S)Nc1ccc(C(F)(F)F)cc1)c1csnn1,60% (active)
6,O=c1c2c3c(sc2[nH]c(=S)n1Cc1ccco1)CCC3,18% (active)
7,COc1ccc(C(=O)NC(=S)NCCO)cc1Br,-17% (inactive)
8,CCc1nnc(NC(=O)CSc2nc(-c3ccccc3)cc(-c3ccc(OC)cc3)c2C#N)s1,11% (active)
9,CC12CCC3(CO)COC(c4ccccc4O1)C2C3 (stereo unspecified),-5% (inactive)
10,O=C(NC(=S)Nc1ccccc1Cl)c1ccco1,18% (active)
11,Cc1ccc(CNS(=O)(=O)c2cc3c4c(c2)CCN4C(=O)CC3)cc1,-9% (inactive)
12,Cc1ccc(OCc2ccoc2C(=O)O)cc1C,11% (active)
13,Cc1cccnc1NC(=O)c1csnn1,-3% (inactive)
14,O=C(N/N=C1/C(=O)c2cccc3cccc1c23)c1ccc(Cl)cc1,52% (active)
15,CC(C)c1cccc(C(C)C)c1NC(=O)COC(=O)[C@H](C)NC(N)=O,-11% (inactive)
16,O=C(NC(=S)Nc1ccccc1)c1csnn1,88% (active)
17,Cc1cccc(N=Cc2cc(Br)cc(Cl)c2O)c1,5% (active)
18,Cc1[nH]c(=S)c(C#N)c(C)c1Cc1ccc(Cl)cc1Cl,-12% (inactive)
19,N/C(=N\OS(=O)(=O)c1cccc([N+](=O)[O-])c1)c1ccncc1,1% (active)
20,COc1ccc(-c2c(C#N)c(SCC(=O)c3cc4ccccc4oc3=O)nc(C)c2C(=O)Nc2ccccc2)cc1,-13% (inactive)
21,CCOC(=O)C(=CNc1cc(C)ccc1[N+](=O)[O-])C(=O)OCC,-17% (inactive)
22,CCOC(=O)N1CCN(C(=O)c2ccc(Cl)c(S(=O)(=O)Nc3ccccc3)c2)CC1,5% (active)
23,c1ccc(CCCNc2ncnc3nc[nH]c23)cc1,11% (active)
24,O=C(COc1ccc2ccccc2c1Br)Nc1cccnc1,31% (active)

row,SMILES,"activity increase over dofetilide control, less the hit threshold"
1,COC(=O)c1cc(S(=O)(=O)NCC2CCN(Cc3cc(C)ccc3C)CC2)c[nH]1,-12% (inactive)
2,C=CCN(CC=C)C(=S)NC(=O)c1ccc(C)c(Br)c1,100% (active)
3,Cc1ccccc1Cn1c(O)c(N=NC(=S)Nc2ccccc2F)c2ccccc21,6% (active)
4,O=C(NC(=S)Nc1ccccc1N1CCCC1)c1cccs1,0% (inactive)
5,CCc1nnc(NS(=O)(=O)c2ccc(NC(=S)NC(=O)/C=C/c3ccc(OC)cc3)cc2)s1,-4% (inactive)
6,O=C(Nc1ccsc1C(=O)O)c1ccccc1Cl,-16% (inactive)
7,CCCN(CCC)C(=S)NC(=O)c1ccc(-c2ccccc2)cc1,97% (active)
8,CCOC(=O)Cc1csc(NC(=S)NC(=O)c2ccc(C)cc2)n1,-18% (inactive)
9,CC(=O)NC(CSC(CC(=O)c1ccco1)c1ccc(C)cc1)C(=O)O (stereo unspecified),-15% (inactive)
10,CC(C)(C)OC(=O)N1CCC2(CC1)Oc1ccc(Cl)cc1C(=O)C21CC(c2ccc(Cl)cc2)=NO1 (stereo unspecified),-19% (inactive)
11,CCCCCN(C(=O)CCC(=O)OCC(=O)N(C)C1CCCCC1)c1c(N)n(CCCC)c(=O)[nH]c1=O,-12% (inactive)
12,S=C(Nc1ccccc1)Nc1nc2ccccc2n1CCOc1ccccc1,-9% (inactive)
13,CC(C)Oc1cccc(C(=O)NC(=S)N2CCN(c3ccc(C(F)(F)F)cc3[N+](=O)[O-])CC2)c1,-8% (inactive)
14,O=C(O)c1sccc1OCc1ccccc1,-8% (inactive)
15,COc1ccc(-c2nc3ccc(C(=O)NCC(OC)OC)cc3nc2-c2ccc(OC)c(OC)c2)cc1OC,-14% (inactive)
16,S=c1[nH]nc(-c2cccs2)n1/N=C/c1c(Cl)cccc1Cl,4% (active)
17,CCOc1ccc(-n2cnc3sc(C)c(C)c3c2=O)cc1,-13% (inactive)
18,N#Cc1cccc(NC(=O)c2nc(-c3ccccc3)n(-c3ccccc3)n2)c1,-18% (inactive)
19,CC(Oc1ccccc1F)C(=O)NC1CCS(=O)(=O)C1 (stereo unspecified),-9% (inactive)
20,Cn1c(=O)c2sccc2n(Cc2cccc(Br)c2)c1=O,-11% (inactive)
